# Source: PubChem BioAssay (NCATS)
# Records with an inconclusive call do not appear. A call without a number means that no potency is given here. Activity calls are given as the source filed them. Calls follow the shape of the dose curve; as a rule, active = well fitted inhibition curve with a large enough effect; inconclusive = small, poorly fitted or top-dose-only effect; inactive = flat fitted curve, though single readings scatter.
# Test system: astro (control astrocytes)
# Assay: Drug repurposing screens with cells derived from glioblastoma tumor samples (AID 1345199); also: nearly all actives have a fitted effect of over 40% in size
# Details: viability, ATP luminescence, 48 h; series mostly up to 45.9 µM
# Description: CD133+ cells were isolated from GBM patient biopsies and cultured as neurospheres. Neurospheres from four patients were used to screen the NCATS pharmaceutical collection (NPC) library of approved drugs and bioactive compounds. […] The neurospheres were incubated with drugs for 48 hours in 1536-well format, then assayed with an ATP content cell viability assay. […] These hits were cherry picked to confirm activity in the four original GBM lines screened plus three other slower growing GMB lines (unable to yield enough cells for a full primary screen). Variable activities of the confirmed primary hits in the different GBM patient lines were observed. The patient line 206 responded to the greatest number of compounds and line 923 responded to the least amount of active compounds.
# Potency is read from the fitted curve at half-maximal effect.
row,SMILES,Potency
1,CCOCCOC(C)=O,inactive
2,C=CC(=O)NCNC(=O)C=C,inactive
3,CCC1(CCC(C)C)C(=O)NC(=O)NC1=O,inactive
4,O=C(O)c1cc(Oc2ccc(C(F)(F)F)cc2Cl)ccc1[N+](=O)[O-],inactive
5,CCCCC(CC)COC(=O)c1ccccc1C(=O)OCC(CC)CCCC (stereo not given),inactive
6,C[N+](C)(C)CC(=O)O,inactive
7,CCO/N=C(\CC)C1=C(O)CC(c2c(C)cc(C)cc2C)CC1=O (stereo not given),inactive
8,Nc1ccc(Sc2ccc(N)cc2)cc1,inactive
9,O=C(O)COc1ccccc1,inactive
10,NC(=O)CN1CC(O)CC1=O (stereo not given),inactive
11,CC(C)(C)NC[C@H](O)c1ccc(O)cc1Cl,inactive
12,CCCCCCCCCC(CC)c1ccc(S(=O)(=O)O)cc1 (stereo not given),inactive
13,CCCN(CCC)c1c([N+](=O)[O-])cc(S(N)(=O)=O)cc1[N+](=O)[O-],31.6 µM (active)
14,CN[C@@H](C)[C@H](O)c1ccccc1,inactive
15,CC1(C)CC/C(=C/c2ccc(Cl)cc2)C1(O)Cn1cncn1 (stereo not given),inactive
16,CC(=O)[O][Hg][c]1ccccc1,1.26 µM (active)
17,NC1=NC(=O)N2CC12 (stereo not given),inactive
18,C[C@@H]1[C@H](O)[C@@H](C)C=CC=CCCC=CC=CC=CC=C[C@H](O[C@H]2O[C@@H](C)[C@H](O)[C@@H](N)[C@@H]2O)CC2O[C@](O)(C[C@@H](O)[C@H](O)CC[C@@H](O)C[C@@H](O)C[C@@H](O)CC(=O)O[C@H]1C)C[C@H](O)[C@H]2C(=O)O,inactive
19,Nc1ccc(Cl)cc1,inactive
20,CN[C@@H]1C[C@@H](c2ccc(Cl)c(Cl)c2)c2ccccc21,20 µM (active)

row,SMILES,Potency
1,CN(C)[C@@H]1C(=O)C(C(N)=O)=C(O)[C@@]2(O)C(=O)C3=C(O)c4c(O)cccc4[C@@](C)(O)[C@H]3[C@H](O)[C@@H]12,inactive
2,O=C(O)C(Cl)Cl,inactive
3,CC[N+]1(CCOC(=O)C(O)(c2ccccc2)c2ccccc2)CCCCC1,inactive
4,COC(=O)c1cncn1C(C)c1ccccc1 (stereo not given),inactive
5,CC(Cc1ccc(O)cc1)NCC(O)c1cc(O)cc(O)c1 (stereo not given),inactive
6,O=[N+]([O-])/N=C1\NCCN1Cc1ccc(Cl)nc1,inactive
7,O=S(=O)(c1ccc(Cl)cc1)c1ccc(Cl)cc1,inactive
8,C[C@]12CC[C@@H]3[C@@H](CCC4=CC(=O)CC[C@@H]43)[C@@H]1CC[C@@H]2OC(=O)CCc1ccccc1,inactive
9,CC(C)NCC(O)c1ccc([N+](=O)[O-])cc1 (stereo not given),inactive
10,ClC1=C(Cl)[C@]2(Cl)[C@@H]3[C@@H]4C[C@@H]([C@H]5O[C@@H]45)[C@@H]3[C@@]1(Cl)C2(Cl)Cl,inactive
11,O=[N+]([O-])c1ccc([As](=O)(O)O)cc1,inactive
12,Cc1ccc(Cl)c(O)c1,inactive
13,C[C@]12CCC(=O)C(O)=C1CC[C@@H]1[C@H]3CCC(=O)[C@@]3(C)CC[C@@H]12,inactive
14,CC(C)(C)C(O)C(Oc1ccc(Cl)cc1)n1cncn1 (stereo not given),inactive
15,CCOP(=O)(NC(C)C)Oc1ccc(SC)c(C)c1 (stereo not given),inactive
16,CCCCc1ccc(C(=O)O)nc1,inactive
17,COC(C)(C)CCCC(C)C/C=C/C(C)=C/C(=O)OC(C)C (stereo not given),inactive
18,Nc1c(Cl)c(Cl)c(Cl)c(Cl)c1Cl,inactive
19,CCCCOC(=O)c1ccccc1C(=O)OCc1ccccc1,inactive
20,O=S(=O)(O)C(F)(F)C(F)(F)C(F)(F)C(F)(F)F,inactive
